# Source: PMC7862700, “An all-to-all approach to the identification of sequence-specific readers for epigenetic DNA modifications on cytosine”
# Key:
# Assay in all cases: DAPPL (digital affinity profiling via proximity ligation, sequencing); 10 mM Tris-HCl pH 7.5, 50 mM NaCl, 1 mM DTT, 4% glycerol, room temperature, 30 min; GST-TFs on glutathione beads, 16-mer random dsDNA library, 0.1% formaldehyde crosslink after washing; high values mean tight binding
# [1] = target: T1, FLI1 (Homo sapiens, UniProt Q01543 1-452); settings: protein: recombinant; tags: N-terminal GST; dsDNA, one strand shown
# T1 sequence: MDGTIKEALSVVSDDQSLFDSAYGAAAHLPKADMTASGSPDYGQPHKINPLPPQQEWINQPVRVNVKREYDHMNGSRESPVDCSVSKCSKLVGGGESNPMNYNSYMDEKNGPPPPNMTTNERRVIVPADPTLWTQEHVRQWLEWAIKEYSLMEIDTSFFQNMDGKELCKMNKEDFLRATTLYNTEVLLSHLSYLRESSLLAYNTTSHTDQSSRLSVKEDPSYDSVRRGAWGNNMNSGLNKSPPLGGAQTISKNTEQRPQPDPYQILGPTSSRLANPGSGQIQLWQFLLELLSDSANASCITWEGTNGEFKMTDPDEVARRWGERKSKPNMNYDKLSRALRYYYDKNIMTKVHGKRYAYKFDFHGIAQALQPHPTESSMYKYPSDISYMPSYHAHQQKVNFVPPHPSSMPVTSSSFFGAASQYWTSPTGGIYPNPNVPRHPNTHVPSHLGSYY
# Procedure, shortened: (§1)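 Human transcription factors fused to GST were expressed in yeast, captured on glutathione beads, given DNA barcodes and pooled with a GST-only negative control. Pools were incubated with 200 nmole of a 16-mer random double-stranded DNA library in Tris/NaCl/DTT/glycerol buffer at room temperature for 30 min. They were then washed, crosslinked with 0.1% formaldehyde, proximity-ligated (BsaI/T4 ligase, 1 h, 37 °C), PCR-amplified and sequenced on an Illumina NextSeq500. Binding signal is each 6-mer's read frequency for a factor divided by its frequency for the GST control.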
# [2] = target: T2, ELK1 (Homo sapiens, UniProt P19419 1-428); settings: protein: recombinant; tags: N-terminal GST; dsDNA, one strand shown
# T2 sequence: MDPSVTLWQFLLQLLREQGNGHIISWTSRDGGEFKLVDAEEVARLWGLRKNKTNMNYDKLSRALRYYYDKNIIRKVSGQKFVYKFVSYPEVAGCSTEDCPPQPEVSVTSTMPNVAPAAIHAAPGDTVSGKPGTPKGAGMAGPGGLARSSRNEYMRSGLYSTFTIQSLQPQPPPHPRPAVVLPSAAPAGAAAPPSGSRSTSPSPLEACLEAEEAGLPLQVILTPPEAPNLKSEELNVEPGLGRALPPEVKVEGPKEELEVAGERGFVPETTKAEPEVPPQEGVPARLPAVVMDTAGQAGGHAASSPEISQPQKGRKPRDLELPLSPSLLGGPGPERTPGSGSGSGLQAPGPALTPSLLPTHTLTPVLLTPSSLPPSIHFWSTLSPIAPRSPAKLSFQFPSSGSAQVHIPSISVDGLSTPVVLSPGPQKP
# Procedure, shortened: as §1
# [3] = target: T3, GABPA (Homo sapiens, UniProt Q06546 1-454); settings: protein: recombinant; tags: N-terminal GST; dsDNA, one strand shown
# T3 sequence: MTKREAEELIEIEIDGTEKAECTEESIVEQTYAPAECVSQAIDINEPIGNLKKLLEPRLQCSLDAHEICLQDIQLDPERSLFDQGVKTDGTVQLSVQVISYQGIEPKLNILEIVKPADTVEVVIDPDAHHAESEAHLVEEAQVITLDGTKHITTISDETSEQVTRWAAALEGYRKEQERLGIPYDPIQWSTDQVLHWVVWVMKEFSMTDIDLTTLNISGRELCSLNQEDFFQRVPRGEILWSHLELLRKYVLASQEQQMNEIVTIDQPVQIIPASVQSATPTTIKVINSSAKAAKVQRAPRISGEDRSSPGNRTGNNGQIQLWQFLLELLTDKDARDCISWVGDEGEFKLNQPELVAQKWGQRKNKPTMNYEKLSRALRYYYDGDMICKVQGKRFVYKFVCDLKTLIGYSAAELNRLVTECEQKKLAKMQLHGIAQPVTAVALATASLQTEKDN
# Procedure, shortened: as §1
# [4] = target: T4, ERG (Homo sapiens, UniProt P11308 1-479); settings: protein: recombinant; tags: N-terminal GST; dsDNA, one strand shown
# T4 sequence: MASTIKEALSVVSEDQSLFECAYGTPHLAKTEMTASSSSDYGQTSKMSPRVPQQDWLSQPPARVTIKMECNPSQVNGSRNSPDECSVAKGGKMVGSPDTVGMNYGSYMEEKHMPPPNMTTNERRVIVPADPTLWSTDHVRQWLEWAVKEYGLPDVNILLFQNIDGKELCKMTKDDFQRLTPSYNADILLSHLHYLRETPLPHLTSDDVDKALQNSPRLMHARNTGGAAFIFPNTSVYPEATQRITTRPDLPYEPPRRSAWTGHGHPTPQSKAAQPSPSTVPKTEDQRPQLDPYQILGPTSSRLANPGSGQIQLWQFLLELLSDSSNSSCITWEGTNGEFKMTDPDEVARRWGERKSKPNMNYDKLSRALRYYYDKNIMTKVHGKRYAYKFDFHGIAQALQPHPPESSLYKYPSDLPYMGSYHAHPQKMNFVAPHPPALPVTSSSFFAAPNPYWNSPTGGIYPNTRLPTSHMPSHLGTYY
# Procedure, shortened: as §1
# [5] = target: ELF1 (Homo sapiens, UniProt P32519 1-619); settings: protein: recombinant; tags: N-terminal GST; dsDNA, one strand shown
# Sequence of ELF1 (P32519 whole entry): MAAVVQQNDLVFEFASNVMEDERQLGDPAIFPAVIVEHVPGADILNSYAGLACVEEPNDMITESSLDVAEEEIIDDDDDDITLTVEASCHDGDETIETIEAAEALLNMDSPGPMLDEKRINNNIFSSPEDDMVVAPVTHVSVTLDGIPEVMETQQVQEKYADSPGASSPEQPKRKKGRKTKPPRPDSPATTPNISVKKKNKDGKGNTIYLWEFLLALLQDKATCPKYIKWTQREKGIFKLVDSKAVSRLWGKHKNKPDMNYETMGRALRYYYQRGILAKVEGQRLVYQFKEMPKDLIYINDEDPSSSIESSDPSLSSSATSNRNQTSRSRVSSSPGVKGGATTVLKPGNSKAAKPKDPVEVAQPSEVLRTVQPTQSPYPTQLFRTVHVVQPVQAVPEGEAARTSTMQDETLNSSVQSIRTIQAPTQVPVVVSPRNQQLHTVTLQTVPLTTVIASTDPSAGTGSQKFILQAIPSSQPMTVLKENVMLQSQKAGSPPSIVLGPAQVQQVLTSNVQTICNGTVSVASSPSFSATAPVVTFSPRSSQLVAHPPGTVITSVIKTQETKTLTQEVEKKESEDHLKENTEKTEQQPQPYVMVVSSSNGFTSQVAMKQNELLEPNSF
# Procedure, shortened: as §1
# [6] = target: T5, EHF (Homo sapiens, UniProt Q9NZC4 1-300); settings: protein: recombinant; tags: N-terminal GST; dsDNA, one strand shown
# T5 sequence: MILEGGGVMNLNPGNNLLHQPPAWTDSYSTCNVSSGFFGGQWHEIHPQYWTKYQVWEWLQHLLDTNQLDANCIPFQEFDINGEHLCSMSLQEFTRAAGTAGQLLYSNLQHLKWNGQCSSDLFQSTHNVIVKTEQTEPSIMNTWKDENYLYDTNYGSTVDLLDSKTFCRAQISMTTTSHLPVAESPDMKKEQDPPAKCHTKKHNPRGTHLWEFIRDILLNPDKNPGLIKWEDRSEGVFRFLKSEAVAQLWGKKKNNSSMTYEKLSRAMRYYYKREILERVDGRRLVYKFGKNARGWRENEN
# Procedure, shortened: as §1
# [7] = target: SPI1 (Homo sapiens, UniProt P17947 1-270); settings: protein: recombinant; tags: N-terminal GST; dsDNA, one strand shown
# Procedure, shortened: as §1
# [8] = target: SPIB (Homo sapiens, UniProt Q01892 1-262); settings: protein: recombinant; tags: N-terminal GST; dsDNA, one strand shown
# Sequence of SPIB (Q01892 whole entry): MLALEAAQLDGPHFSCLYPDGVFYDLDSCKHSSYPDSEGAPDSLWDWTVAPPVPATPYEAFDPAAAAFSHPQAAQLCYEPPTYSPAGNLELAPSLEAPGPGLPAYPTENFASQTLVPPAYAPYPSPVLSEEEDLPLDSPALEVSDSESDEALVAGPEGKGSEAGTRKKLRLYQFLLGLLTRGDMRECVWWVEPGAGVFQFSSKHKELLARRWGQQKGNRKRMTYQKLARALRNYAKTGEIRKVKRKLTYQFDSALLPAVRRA
# Procedure, shortened: as §1
# [9] = target: T6, ELK3 (Homo sapiens, UniProt P41970 1-407); settings: protein: recombinant; tags: N-terminal GST; dsDNA, one strand shown
# T6 sequence: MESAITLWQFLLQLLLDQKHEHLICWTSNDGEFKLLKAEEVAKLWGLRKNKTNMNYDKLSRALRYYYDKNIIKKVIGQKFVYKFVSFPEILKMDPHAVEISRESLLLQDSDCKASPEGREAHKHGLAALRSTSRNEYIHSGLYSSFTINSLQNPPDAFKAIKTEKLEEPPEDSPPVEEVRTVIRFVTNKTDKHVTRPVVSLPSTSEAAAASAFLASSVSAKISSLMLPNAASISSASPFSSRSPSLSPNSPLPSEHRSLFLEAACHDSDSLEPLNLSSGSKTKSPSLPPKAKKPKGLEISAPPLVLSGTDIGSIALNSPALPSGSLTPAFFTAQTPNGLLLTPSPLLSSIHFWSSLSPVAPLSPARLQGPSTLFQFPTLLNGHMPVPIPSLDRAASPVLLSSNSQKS
# Procedure, shortened: as §1
# [10] = target: T7, FEV (Homo sapiens, UniProt Q99581 1-238); settings: protein: recombinant; tags: N-terminal GST; dsDNA, one strand shown
# T7 sequence: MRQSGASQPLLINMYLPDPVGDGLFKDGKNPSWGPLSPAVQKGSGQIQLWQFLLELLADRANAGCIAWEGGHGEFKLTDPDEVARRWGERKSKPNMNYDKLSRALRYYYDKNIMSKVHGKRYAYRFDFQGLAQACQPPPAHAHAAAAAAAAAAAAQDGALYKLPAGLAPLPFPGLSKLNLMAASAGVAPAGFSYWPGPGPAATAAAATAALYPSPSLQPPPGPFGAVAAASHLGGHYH
# Procedure, shortened: as §1
# [11] = target: ETV5 (Homo sapiens, UniProt P41161 1-510); settings: protein: recombinant; tags: N-terminal GST; dsDNA, one strand shown
# Sequence of ETV5 (P41161 whole entry): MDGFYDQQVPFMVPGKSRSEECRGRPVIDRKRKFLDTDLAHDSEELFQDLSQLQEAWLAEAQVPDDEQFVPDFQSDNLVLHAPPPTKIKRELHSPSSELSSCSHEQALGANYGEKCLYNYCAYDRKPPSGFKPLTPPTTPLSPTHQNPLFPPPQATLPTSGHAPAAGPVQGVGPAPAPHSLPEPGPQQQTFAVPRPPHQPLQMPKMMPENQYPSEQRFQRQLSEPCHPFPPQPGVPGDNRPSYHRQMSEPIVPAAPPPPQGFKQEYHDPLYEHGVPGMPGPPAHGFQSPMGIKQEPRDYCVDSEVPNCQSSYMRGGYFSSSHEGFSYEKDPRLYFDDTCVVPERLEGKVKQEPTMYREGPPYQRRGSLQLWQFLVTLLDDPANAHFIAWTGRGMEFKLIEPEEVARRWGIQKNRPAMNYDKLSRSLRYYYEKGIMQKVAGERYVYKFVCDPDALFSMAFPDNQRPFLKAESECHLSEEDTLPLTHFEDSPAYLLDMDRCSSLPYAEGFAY
# Procedure, shortened: as §1
# [12] = target: HSF1 (Homo sapiens, UniProt Q00613 1-529); settings: protein: recombinant; tags: N-terminal GST; chain copies: 3; dsDNA, one strand shown
# Sequence of HSF1 (Q00613 whole entry): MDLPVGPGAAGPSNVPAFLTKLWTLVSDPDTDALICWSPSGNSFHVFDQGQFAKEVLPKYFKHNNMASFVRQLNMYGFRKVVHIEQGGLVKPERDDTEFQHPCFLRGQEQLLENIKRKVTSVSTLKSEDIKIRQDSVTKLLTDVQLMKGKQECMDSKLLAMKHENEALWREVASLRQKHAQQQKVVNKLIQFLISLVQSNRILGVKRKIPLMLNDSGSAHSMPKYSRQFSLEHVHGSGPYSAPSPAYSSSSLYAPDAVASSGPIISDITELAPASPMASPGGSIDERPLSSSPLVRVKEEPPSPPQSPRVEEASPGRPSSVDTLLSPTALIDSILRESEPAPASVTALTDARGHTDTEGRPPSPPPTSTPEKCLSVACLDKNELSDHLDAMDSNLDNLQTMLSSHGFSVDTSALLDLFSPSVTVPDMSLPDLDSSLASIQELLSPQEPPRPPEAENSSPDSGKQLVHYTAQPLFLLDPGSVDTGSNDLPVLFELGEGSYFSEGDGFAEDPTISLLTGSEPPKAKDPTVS
# Procedure, shortened: as §1
# [13] = target: T8, SPIC (Homo sapiens, UniProt Q8N5J4 1-248); settings: protein: recombinant; tags: N-terminal GST; dsDNA, one strand shown
# T8 sequence: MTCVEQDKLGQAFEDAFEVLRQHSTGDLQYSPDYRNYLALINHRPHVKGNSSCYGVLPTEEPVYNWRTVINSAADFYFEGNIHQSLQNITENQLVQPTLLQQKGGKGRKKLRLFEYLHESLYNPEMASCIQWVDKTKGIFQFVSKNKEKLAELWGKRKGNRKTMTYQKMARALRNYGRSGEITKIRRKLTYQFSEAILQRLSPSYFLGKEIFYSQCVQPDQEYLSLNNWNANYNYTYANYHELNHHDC
# Procedure, shortened: as §1
# [14] = target: ELF4 (Homo sapiens, UniProt Q99607 1-663); settings: protein: recombinant; tags: N-terminal GST; dsDNA, one strand shown
# Sequence of ELF4 (Q99607 whole entry): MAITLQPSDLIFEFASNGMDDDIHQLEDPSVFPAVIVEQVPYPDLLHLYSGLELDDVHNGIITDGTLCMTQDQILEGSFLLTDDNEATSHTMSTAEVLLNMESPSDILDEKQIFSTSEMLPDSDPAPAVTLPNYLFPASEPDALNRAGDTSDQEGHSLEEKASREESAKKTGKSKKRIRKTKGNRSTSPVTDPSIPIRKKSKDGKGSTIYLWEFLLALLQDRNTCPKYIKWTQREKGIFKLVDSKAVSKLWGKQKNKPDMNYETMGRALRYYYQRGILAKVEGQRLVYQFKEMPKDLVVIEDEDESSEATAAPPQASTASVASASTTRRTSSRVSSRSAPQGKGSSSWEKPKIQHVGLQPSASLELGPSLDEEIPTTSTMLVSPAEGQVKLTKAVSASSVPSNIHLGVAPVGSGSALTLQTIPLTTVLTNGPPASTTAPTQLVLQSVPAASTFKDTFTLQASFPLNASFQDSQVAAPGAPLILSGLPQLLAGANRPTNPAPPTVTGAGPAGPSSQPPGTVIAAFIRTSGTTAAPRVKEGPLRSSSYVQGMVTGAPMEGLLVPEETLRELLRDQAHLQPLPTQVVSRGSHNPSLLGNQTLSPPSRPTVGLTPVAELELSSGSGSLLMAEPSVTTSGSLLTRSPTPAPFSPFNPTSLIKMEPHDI
# Procedure, shortened: as §1
# [15] = target: T9, ELK4 (Homo sapiens, UniProt P28324-2 1-405); settings: protein: recombinant; tags: N-terminal GST; dsDNA, one strand shown
# T9 sequence: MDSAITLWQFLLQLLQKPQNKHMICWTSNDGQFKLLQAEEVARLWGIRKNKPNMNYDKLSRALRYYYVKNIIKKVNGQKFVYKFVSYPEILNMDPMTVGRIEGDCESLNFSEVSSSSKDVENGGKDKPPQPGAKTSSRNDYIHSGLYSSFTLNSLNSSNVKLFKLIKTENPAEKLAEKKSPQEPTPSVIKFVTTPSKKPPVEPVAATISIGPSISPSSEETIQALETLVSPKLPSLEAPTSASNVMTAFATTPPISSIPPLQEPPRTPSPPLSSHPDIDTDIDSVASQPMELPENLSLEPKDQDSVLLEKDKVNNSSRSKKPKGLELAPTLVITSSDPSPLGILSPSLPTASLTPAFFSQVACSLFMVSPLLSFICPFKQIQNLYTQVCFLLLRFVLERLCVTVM
# Procedure, shortened: as §1
# [16] = target: T10, ETV2 (Homo sapiens, UniProt O00321 1-342); settings: protein: recombinant; tags: N-terminal GST; dsDNA, one strand shown
# T10 sequence: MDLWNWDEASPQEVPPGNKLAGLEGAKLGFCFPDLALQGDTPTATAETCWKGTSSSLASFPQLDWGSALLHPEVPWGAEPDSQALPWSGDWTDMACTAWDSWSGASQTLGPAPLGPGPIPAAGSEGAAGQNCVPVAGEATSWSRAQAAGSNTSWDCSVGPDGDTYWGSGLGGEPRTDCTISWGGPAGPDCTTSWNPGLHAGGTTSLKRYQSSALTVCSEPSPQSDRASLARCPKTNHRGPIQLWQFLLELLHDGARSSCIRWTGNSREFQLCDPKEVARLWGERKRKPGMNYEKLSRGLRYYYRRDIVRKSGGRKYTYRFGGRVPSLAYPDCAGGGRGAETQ
# Procedure, shortened: as §1
# [17] = target: T11, ELF3 (Homo sapiens, UniProt P78545 1-371); settings: protein: recombinant; tags: N-terminal GST; dsDNA, one strand shown
# T11 sequence: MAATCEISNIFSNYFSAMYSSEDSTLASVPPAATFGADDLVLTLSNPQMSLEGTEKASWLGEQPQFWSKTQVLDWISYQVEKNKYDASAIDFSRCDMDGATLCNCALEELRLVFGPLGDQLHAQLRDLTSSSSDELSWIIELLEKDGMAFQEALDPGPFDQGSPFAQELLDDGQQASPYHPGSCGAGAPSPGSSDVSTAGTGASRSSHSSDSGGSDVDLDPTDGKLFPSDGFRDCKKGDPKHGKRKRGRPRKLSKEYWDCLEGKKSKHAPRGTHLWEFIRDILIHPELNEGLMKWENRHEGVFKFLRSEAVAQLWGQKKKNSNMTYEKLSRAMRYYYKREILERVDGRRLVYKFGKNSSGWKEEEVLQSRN
# Procedure, shortened: as §1
# [18] = target: CRX (Homo sapiens, UniProt O43186 1-299); settings: protein: recombinant; tags: N-terminal GST; dsDNA, one strand shown
# Sequence of CRX (O43186 whole entry): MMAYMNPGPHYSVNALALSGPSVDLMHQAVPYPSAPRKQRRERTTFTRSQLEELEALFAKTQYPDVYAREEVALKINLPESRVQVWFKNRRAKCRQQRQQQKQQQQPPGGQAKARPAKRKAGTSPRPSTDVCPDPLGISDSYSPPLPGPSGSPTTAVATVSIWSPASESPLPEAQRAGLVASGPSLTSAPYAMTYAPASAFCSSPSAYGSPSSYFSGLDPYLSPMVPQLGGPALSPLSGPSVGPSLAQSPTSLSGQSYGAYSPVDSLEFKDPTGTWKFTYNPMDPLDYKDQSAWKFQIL
# Procedure, shortened: as §1
# [19] = target: ETV1 (Homo sapiens, UniProt P50549 1-477); settings: protein: recombinant; tags: N-terminal GST; dsDNA, one strand shown
# Sequence of ETV1 (P50549 whole entry): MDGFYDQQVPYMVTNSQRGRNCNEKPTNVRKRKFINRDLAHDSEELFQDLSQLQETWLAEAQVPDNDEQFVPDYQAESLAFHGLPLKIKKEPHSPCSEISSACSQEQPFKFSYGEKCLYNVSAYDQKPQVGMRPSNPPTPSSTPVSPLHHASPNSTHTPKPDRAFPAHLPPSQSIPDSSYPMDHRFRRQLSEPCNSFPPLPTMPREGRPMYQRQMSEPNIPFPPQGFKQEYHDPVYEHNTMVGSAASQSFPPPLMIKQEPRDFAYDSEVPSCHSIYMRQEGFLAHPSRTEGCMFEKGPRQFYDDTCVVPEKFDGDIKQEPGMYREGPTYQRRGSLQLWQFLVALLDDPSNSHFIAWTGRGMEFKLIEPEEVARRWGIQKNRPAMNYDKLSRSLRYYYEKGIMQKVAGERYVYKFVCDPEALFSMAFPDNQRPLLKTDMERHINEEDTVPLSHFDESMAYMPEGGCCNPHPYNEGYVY
# Procedure, shortened: as §1
sequence,measurement,setting,value
CGTAAT,binding signal,[1],"1.19 fold enrichment (6-mer frequency, TF over GST control)"
same,binding signal,[2],"1.14 fold enrichment (6-mer frequency, TF over GST control)"
same,binding signal,[3],"1.13 fold enrichment (6-mer frequency, TF over GST control)"
same,binding signal,[4],"1.19 fold enrichment (6-mer frequency, TF over GST control)"
same,binding signal,[5],"1.18 fold enrichment (6-mer frequency, TF over GST control)"
same,binding signal,[6],"1.13 fold enrichment (6-mer frequency, TF over GST control)"
same,binding signal,[7],"1.16 fold enrichment (6-mer frequency, TF over GST control)"
same,binding signal,[8],"1.19 fold enrichment (6-mer frequency, TF over GST control)"
same,binding signal,[9],"1.04 fold enrichment (6-mer frequency, TF over GST control)"
same,binding signal,[10],"1.19 fold enrichment (6-mer frequency, TF over GST control)"
same,binding signal,[11],"1.21 fold enrichment (6-mer frequency, TF over GST control)"
same,binding signal,[12],"1.5 fold enrichment (6-mer frequency, TF over GST control)"
same,binding signal,[13],"1.14 fold enrichment (6-mer frequency, TF over GST control)"
same,binding signal,[14],"1.22 fold enrichment (6-mer frequency, TF over GST control)"
same,binding signal,[15],"1.17 fold enrichment (6-mer frequency, TF over GST control)"
same,binding signal,[16],"1.17 fold enrichment (6-mer frequency, TF over GST control)"
same,binding signal,[17],"1.29 fold enrichment (6-mer frequency, TF over GST control)"
same,binding signal,[18],"1.94 fold enrichment (6-mer frequency, TF over GST control)"
same,binding signal,[19],"1.24 fold enrichment (6-mer frequency, TF over GST control)"
